This is a sample that favours compounds with a hit; in the whole collection about 32% have one here.
PostGolgi yeast: phenotypic screen on post-Golgi transport, primary screen; post-Golgi transport phenotypic cell assay; inhibition, % at 10 µM; 98,000 tested, 0.9% active; AID 739, 2007;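 note: yeast cells grown in 1536-well plates; yeast grown about 18 h at 30C before absorbance read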
CYP2C9 activ: human CYP2C9 activators, primary screen, biochemical, luminescence | Cytochrome P450 2C9 (Homo sapiens), P11712 | recombinant CYP2C9, luciferin-H conversion; active compounds read high; factor 1 = untreated enzyme, 0 = blocked | activation factor at 5 µM | 96,000 tested, 1.4% active;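 active = activation factor of 2 or more for CYP2C9 at a 5 µM dose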
Target sequence (P11712 whole entry, looked up): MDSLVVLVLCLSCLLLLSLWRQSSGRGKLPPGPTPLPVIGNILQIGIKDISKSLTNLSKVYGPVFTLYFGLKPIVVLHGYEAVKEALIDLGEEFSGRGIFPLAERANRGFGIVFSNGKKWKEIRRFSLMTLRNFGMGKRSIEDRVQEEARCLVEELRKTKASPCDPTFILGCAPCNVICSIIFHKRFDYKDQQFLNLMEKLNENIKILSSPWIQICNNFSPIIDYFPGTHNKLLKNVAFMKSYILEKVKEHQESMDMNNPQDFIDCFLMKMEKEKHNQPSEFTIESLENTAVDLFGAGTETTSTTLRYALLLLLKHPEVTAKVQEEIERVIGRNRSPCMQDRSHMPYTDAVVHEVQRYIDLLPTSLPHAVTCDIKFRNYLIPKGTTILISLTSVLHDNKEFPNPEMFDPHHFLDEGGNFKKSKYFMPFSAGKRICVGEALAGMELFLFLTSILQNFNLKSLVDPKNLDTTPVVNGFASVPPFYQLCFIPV
CYP2C9 inhib: blockers of cytochrome P450 2C9 activity – biochemical, luminescence, ADME assay, primary screen; P11712; CYP2C9 Supersomes, luciferin-H conversion; inhibition, % at 5 µM; 96,000 tested, 20% active;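 active = blocking of liver enzyme CYP2C9 beyond about 50% at 5 µM, limit read from the data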
PostGolgi ctrl: growth inhibition of yeast control strain, primary screen, counter-screen for post-Golgi transport modulator project; efflux-deficient yeast background strain, growth absorbance A615, 16 h; inhibition, % at 10 µM; 98,000 tested, 5% active
CYP2C19 inh: blockers of cytochrome P450 2C19 activity – biochemical, luminescence, ADME assay, primary screen; P33261; CYP2C19 Supersomes, luciferin-H EGE luminescence, 30 min; inhibition, % at 5 µM; 96,000 tested, 21% active; AID 778, 2007;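 active = CYP2C19 inhibition above a set limit at 5 µM in the primary screen, cut at about 50% in these data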
CYP2C19 activ: human CYP2C19 activators, primary screen, biochemical, luminescence | activation factor at 5 µM | recombinant CYP2C19, luciferin-H EGE luminescence; active compounds read high; 0 = fully inhibited enzyme, 1 = untreated enzyme | 96,000 tested, under 10 active | Cytochrome P450 2C19 (Homo sapiens), P33261;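 active = activation factor of at least 2 at 5 µM in the primary screen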
A number is an active result; . = inactive; / = no result given. Cut-off read from the data, not from the text of the source, unless noted: active = inhibition above about 30%; inactive = the rest.

SMILES	PostGolgi yeast	CYP2C9 activ	CYP2C9 inhib	PostGolgi ctrl	CYP2C19 inh	CYP2C19 activ
CCN(Cc1ccccc1)C(=O)COC(=O)c1n[nH]c2ccccc12	.	.	.	.	.	.
CCC(C)(C)c1ccc(OCCN2C(=O)NC(C)(C)C2=O)cc1	.	.	76.2	.	89.0	.
CC1=CCC2C(=O)N(c3ccc(C)cc3)C(=O)C2C1 (stereo not given)	.	.	.	.	64	.
O=C(c1ccco1)N1CCN(C(c2cccs2)c2nnnn2C2CCCC2)CC1 (stereo not given)	.	.	68	.	55	.
O=C(COc1ccccc1-c1ccccc1)Nc1ccc(S(=O)(=O)NCc2ccco2)cc1	.	.	.	.	.	.
Cc1csc(NC(=O)C2CCCN2C(=O)Oc2ccccc2)n1 (stereo not given)	.	.	.	.	.	.
Cc1ccc(CNC(=O)C(C)OC(=O)c2cccs2)cc1 (stereo not given)	.	.	68	.	77	.
COCCNC(=O)C1c2cc(OC)c(OC)cc2C(=O)N(C)C1c1cccnc1 (stereo not given)	.	.	.	.	.	.
COC(=O)C1=C(N)Oc2cc(C)[nH]c(=O)c2C1c1cccnc1 (stereo not given)	.	.	.	.	.	.
COc1ccc(N2CCN(C(=O)c3ccc(Oc4ccc(C(F)(F)F)cn4)cc3)CC2)cc1	.	.	.	.	.	.
O=C(CSc1nc2c([nH]c3ccccc32)c(=O)n1-c1ccccc1)N1CCOCC1	.	.	.	.	.	.
CC(C)NS(=O)(=O)c1ccc(OCC(=O)Nc2ccc(F)cc2F)cc1	.	.	50	.	.	.
Cc1nc(=O)c(-c2ccccc2)c(C)n1-c1ccccc1O	/	.	.	/	.	.
O=C(Cc1ccccc1)NN1C(=O)C2C3C=CC(C3)C2C1=O (stereo not given)	.	.	.	.	.	.
COc1cc(C(C)=O)ccc1OC(=O)C(C)N1C(=O)c2ccccc2C1=O (stereo not given)	.	.	54	.	.	.
COc1ccc(C(=O)N2CCN(S(=O)(=O)c3ccccc3)CC2)c(OC)c1	.	.	.	.	.	.
COc1ccc(C(=O)N(Cc2ccco2)C(C(=O)NC2CCCC2)c2ccc(O)cc2)cc1OC (stereo not given)	.	.	56	.	50	.
CCCC12CN3CC(CCC)(CN(C1)C3C(O)C(O)C(O)CO)C2=O (stereo not given)	.	.	.	.	.	.
O=C(CN1CCc2ccccc21)Nc1ccc2c(c1)OCO2	.	.	.	.	.	.
CCOC(=O)C1=C(C)NC(C)=C(C(=O)OCC)C1c1cc(N)ccc1OC(F)F	.	.	57	.	.	.
COc1cccc(OCCCCN2CC(C)OC(C)C2)c1 (stereo not given)	86	.	.	43	.	.
O=C(CSc1ccc2c(c1)OCCO2)NCc1ccco1	.	.	70.1	.	54.9	.
Cc1cccc(C2NC(=O)c3c(sc(C)c3C)N2)c1O (stereo not given)	.	.	.	.	.	.
O=C(Cn1nc(-c2ccc(F)cc2)ccc1=O)Nc1ccc(C(=O)NC2CC2)cc1	.	.	.	.	.	.
COc1cccc(NC(=O)CN2CCN(S(=O)(=O)c3ccc(F)cc3)CC2)c1	.	.	.	.	.	.
SMILES	PostGolgi yeast	CYP2C9 activ	CYP2C9 inhib	PostGolgi ctrl	CYP2C19 inh	CYP2C19 activ
C=C1CC2C=C(NC(C)=O)CC(C1)C2 (stereo not given)	.	.	.	.	.	.
O=C(CCCn1c(=S)[nH]c2cc3c(cc2c1=O)OCO3)N1CCN(C2CCCCC2)CC1	.	.	50	.	.	.
CCOC(=O)c1c(NC(=O)Cn2nc(C(F)F)cc2C(F)F)sc(C)c1C	.	.	65	.	.	.
CCOC(=O)COc1cc2c(C(=O)OCC)c(C)oc2cc1Br	.	.	.	.	.	.
O=C1c2cccc3c(N4CCCCC4)ccc(c23)C(=O)N1CCO	.	.	.	.	.	.
CCC(Oc1ccccc1)C(=O)N1CCN(c2ccccn2)CC1 (stereo not given)	.	.	85	.	79	.
CC(=O)N(CN1C(=O)c2ccccc2C1=O)c1cccc(C)c1	.	.	.	.	96.6	.
Cc1nn(C)c(C)c1NC(=O)Nc1cccc(C(F)(F)F)c1	.	.	.	.	.	.
O=C(Nc1ccc(S(=O)(=O)C(F)F)cc1)c1cccc(S(=O)(=O)N2CCOCC2)c1	.	.	.	.	.	.
CC(C)(C)NC(=O)CSc1nnc(-c2ccncc2)n1Cc1ccccc1	.	.	50.0	.	80.3	.
Cc1nc2ccc(NS(=O)(=O)c3c(C)c(C)cc(C)c3C)cc2s1	.	.	74	36	.	.
CN(c1ccccc1C(=O)Nc1ccc(S(=O)(=O)N2CCCC2)cc1)S(C)(=O)=O	.	.	63.9	.	.	.
O=C(CCN1CCOCC1)Nc1cccc(Br)c1	.	.	.	.	.	.
CC1CCCCN1C(=O)CN1C(=O)CN(C)C(=O)c2ccccc21 (stereo not given)	.	.	.	.	.	.
N#C/C(=C1\C(=O)Nc2c(Cl)cc(Cl)cc21)c1nnc2n1CCCCC2	.	.	.	.	.	.
Cc1nc2ccc(NS(=O)(=O)c3ccc4c(c3)OCCO4)cc2s1	.	.	98	.	98	.
CCCCC(c1nnnn1CCOC)N1CCN(C(=O)c2ccco2)CC1 (stereo not given)	.	.	55	.	80	.
CCc1nnc(NC(=O)C(C)Sc2ccccc2)s1 (stereo not given)	.	.	73.8	.	82.6	.
CCn1c(=O)c(C(=O)NCCc2ccccc2)c(O)c2ccccc21	.	.	.	.	50	.
Cc1nn(C)cc1NC(=O)CCSc1nc(-c2ccco2)cc(C(F)(F)F)n1	.	.	.	.	.	.
O=C(O)c1cc2c(ccc3ccccc32)[nH]1	.	.	.	.	.	.
O=C(N/N=C/c1ccc([N+](=O)[O-])o1)c1cc(-c2ccncc2)nc2ccccc12	.	.	90	.	53	.
COc1ccc(Cl)cc1NC(=O)CC(C)c1ccccc1 (stereo not given)	.	4	.	.	85	.
CCOc1ccc(CC(=O)N2CCN(c3ccc(N4CCOCC4)nn3)CC2)cc1OCC	.	.	.	.	.	.
COc1ccc(NC(C)=O)cc1NC(=O)CN1CCN(S(=O)(=O)c2ccc(C(C)C)cc2)CC1	.	.	.	.	.	.
SMILES	PostGolgi yeast	CYP2C9 activ	CYP2C9 inhib	PostGolgi ctrl	CYP2C19 inh	CYP2C19 activ
CC(C)CNC(=O)CSc1nnc(-c2cccc(S(=O)(=O)N3CCCCC3)c2)o1	.	.	.	.	.	.
Cc1cnn(CCC(=O)NNC(=S)Nc2cccc(Cl)c2)c1	.	.	.	.	.	.
Cc1cccc(NC(=S)NCc2cccn2C)c1	.	.	.	.	.	.
COc1cc(C=O)c(Br)cc1OC1CCCC1	.	.	.	34	.	.
Cc1nnc(NC(=O)c2ccc(C)c(S(=O)(=O)N3CCCCCC3)c2)s1	.	.	.	.	.	.
C=CCNC(=O)c1onc(CSc2ccc(F)c(F)c2)c1C(=O)O	.	.	77.0	.	.	.

Screening results from PubChem BioAssay.
